17 molecules from PubChem BioAssay can be followed below.

For orientation: inhibition means the relative decrease from the control value, in per cent.

A number with no mark means an inactive call. The rule behind the calls is not given here.

The experiment deals with Pantothenate synthetase (Mycobacterium tuberculosis (strain ATCC 25618 / H37Rv)) (UniProt P9WIL5). Kind of experiment: Coupled enzyme confirmation of inhibitors against recombinant Mtb PanC (AID 375).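 Note: 0% = full reaction with vehicle and 100% = no enzyme background.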 The settings on record: coupled enzyme assay; at 10 µM, stronger effect = higher value.
Pantothenate synthetase (Mycobacterium tuberculosis (strain ATCC 25618 / H37Rv)), sequence (P9WIL5 whole entry, looked up): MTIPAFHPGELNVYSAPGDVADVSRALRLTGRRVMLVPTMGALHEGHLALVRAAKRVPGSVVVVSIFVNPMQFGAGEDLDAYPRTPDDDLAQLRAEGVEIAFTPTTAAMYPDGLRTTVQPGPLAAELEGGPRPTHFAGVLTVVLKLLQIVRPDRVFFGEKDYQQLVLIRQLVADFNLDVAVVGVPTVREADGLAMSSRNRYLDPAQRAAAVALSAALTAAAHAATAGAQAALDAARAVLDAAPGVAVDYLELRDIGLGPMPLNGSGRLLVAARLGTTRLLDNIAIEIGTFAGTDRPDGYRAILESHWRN
On to `CN(C#N)c1nc(N2CCOCC2)nc(N2CCOCC2)n1`, for which the inhibition was 1%.

For the molecule `Cc1c(CCC#N)c(N2CCN(C3CCCCC3)CC2)n2c(nc3ccccc32)c1C#N`, the inhibition was 3%.

As to `O=C(CCn1c(=S)[nH]c2cc3c(cc2c1=O)OCO3)N1CCN(C2CCCCC2)CC1`, the inhibition is 0%.

On to `O=C1CCCCCC1C1(O)C(=O)Nc2ccccc21` (configuration not stated), for which the inhibition is 7%.

Regarding `Cn1cc(Br)c(C(=O)NC2CCCCC2)n1`, the inhibition is 4%.

With `Cc1c(NC(=O)C(C)OC(=O)C(NC(=O)c2ccco2)C(C)C)c(=O)n(-c2ccccc2)n1C` (configuration not stated), the inhibition was 8%.

Consider `O=C(O)CCC(=O)NC1CCCCC1NC(=O)CCC(=O)O` (configuration not stated), for which the inhibition is 0%.

Take `Cc1cccc(Nc2ccccc2C(=O)O)c1C`: the inhibition is 4%.

On to `COC(=O)CSc1nnc(CSc2nc(C)cc(C)n2)n1Cc1ccco1`, for which the inhibition was 0%.

`Cc1ccc(S(=O)(=O)N2CCN(S(=O)(=O)N(C)C)CC2)cc1`: the inhibition is 0%.

As to `COc1ccc(-c2noc(COc3ccc(C)c(C)c3)n2)cc1OC`, the inhibition was 0%.

For `Cn1c2c(c(=O)n(C)c1=O)C(NC(=O)C(C)(C)C)(C(F)(F)F)C(=O)N2` (configuration not stated), the inhibition was 0%.

`Cc1ccc(N=C2NC(=O)CS2)c(C)c1`: the inhibition is 0%.

On to `S=C(c1ccc(-c2cc(Cl)ccc2Cl)o1)N1CCOCC1`, for which the inhibition is 0%.

As for `C=C(C)Cn1c(N2CC(C)CC(C)C2)nc2c1c(=O)[nH]c(=O)n2C` (configuration not stated), the inhibition was 0%.

Regarding `O=C(CN(c1ccccc1)S(=O)(=O)c1ccccc1)N1CCN(Cc2ccc3c(c2)OCO3)CC1`, the inhibition is 0%.

In the case of `Cc1nc(SCC(=O)N2CCC(C(N)=O)CC2)n[nH]1`, the inhibition was 0%.
